Reference: PubChem BioAssay
Results filed as inconclusive are left out. Active and inactive are the calls of the source.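 How the source made its calls, unless noted: active means aptamer binding inhibition above 30%, about 3 SD of noise from non-fluorescent compounds; inactive means inhibition at or below 30%.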

Tests used:
[1] = yeast TOR pathway RPL19A-GFP modulators, primary screen, cell-based, S. cerevisiae, multiplex flow cytometry (AID 1862; in the data active means percent of DMSO control GFP below about 86%;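 further: lower values mimic rapamycin by blocking the RPL19A rise seen in DMSO cells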); conditions: S. cerevisiae RPL19A-GFP strain, flow cytometry fluorescence, 3 h; at 10 µM; stronger effect = lower value
[2] = modulators of MEP2-GFP levels in yeast, primary screen, S. cerevisiae, multiplex flow cytometry (AID 1867;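 active means GFP response, as percent of the DMSO control, above the screen-wide mean plus 3 SD, about 139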;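 further: median GFP channel fluorescence of barcode-gated MEP2-GFP cells measured by flow cytometry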); conditions: S. cerevisiae MEP2-GFP strain, 3 h, at 10 µM, stronger effect = higher value, 100% means same as DMSO wells
[3] = modulators of CIT2-GFP expression in yeast, primary screen, S. cerevisiae, GFP fusion, multiplex flow cytometry (AID 1870;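 active means percent response above a set limit, the screen-wide mean plus 3 SD, cut at about 130% in these data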;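 further: barcoded CIT2-GFP strain pooled with four other GFP strains with rapamycin as positive control; median GFP fluorescence per well over plate mean of DMSO wells so 100% = DMSO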); conditions: 3 h, at 10 µM, stronger effect = higher value
[4] = modulators of LAP4-GFP expression in yeast, primary screen, S. cerevisiae, multiplex flow cytometry (AID 1873;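 active means GFP signal, as percent of the solvent control, above the screen mean plus 3 SD, about 149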); conditions: 3 h, at 10 µM, stronger effect = higher value
[5] = modulators of AGP1-GFP expression in yeast TOR pathway, primary screen, cell-based, multiplex flow cytometry, S. cerevisiae (AID 1887;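 active means GFP signal above the screen-wide mean plus 3 SD, that is over about 124.5% of the solvent control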;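 further: AGP1-GFP fusion strain of S. cerevisiae within a five-strain barcoded multiplex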); conditions: 3 h, at 10 µM, stronger effect = higher value
[6] = inhibitors of CD8+ T cell-vesicle binding, pilot screen, LFA-1/ICAM-1 modulator project, MLPCN validation set, flow cytometry (AID 2523;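 active means response below a set limit, under 55% cells CD8-positive and vesicle-bound, and CD8 cells' 90th-percentile brightness under 279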;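 on vesicle binding response: mean PE anti-B7-1 fluorescence of CD8+ cells relative to row control; 100% = QL9-loaded vesicles with DMSO vehicle in the same plate row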); conditions: 2C mouse CD8+ T cells, at 7 µM, stronger effect = lower value; double positive events: measured here: CD8+/vesicle+ event percentage
[7] = target: Integrin beta-1 (Homo sapiens) + Integrin alpha-4 (Homo sapiens) (UniProt P13612+P05556); experiment: inhibition of HUTS-21 binding to VLA-4, pilot screen, VLA-4 allosteric modulator project, U937 cells, HUTS-21 mAb, flow cytometry, validation set (AID 2674;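 active means inhibition above 50%, about 3 SD of the validation set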;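 further: antibody binding induced by the VLA-4 ligand LDV present at three times its Kd; 0% = LDV ligand with antibody and no compound and 100% = antibody without LDV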); conditions: HUTS-21 LIBS mAb binding, at 6.7 µM, stronger effect = higher value, binding induced by LDV ligand
Integrin beta-1 (Homo sapiens) + Integrin alpha-4 (Homo sapiens), sequence (P05556 whole entry, looked up): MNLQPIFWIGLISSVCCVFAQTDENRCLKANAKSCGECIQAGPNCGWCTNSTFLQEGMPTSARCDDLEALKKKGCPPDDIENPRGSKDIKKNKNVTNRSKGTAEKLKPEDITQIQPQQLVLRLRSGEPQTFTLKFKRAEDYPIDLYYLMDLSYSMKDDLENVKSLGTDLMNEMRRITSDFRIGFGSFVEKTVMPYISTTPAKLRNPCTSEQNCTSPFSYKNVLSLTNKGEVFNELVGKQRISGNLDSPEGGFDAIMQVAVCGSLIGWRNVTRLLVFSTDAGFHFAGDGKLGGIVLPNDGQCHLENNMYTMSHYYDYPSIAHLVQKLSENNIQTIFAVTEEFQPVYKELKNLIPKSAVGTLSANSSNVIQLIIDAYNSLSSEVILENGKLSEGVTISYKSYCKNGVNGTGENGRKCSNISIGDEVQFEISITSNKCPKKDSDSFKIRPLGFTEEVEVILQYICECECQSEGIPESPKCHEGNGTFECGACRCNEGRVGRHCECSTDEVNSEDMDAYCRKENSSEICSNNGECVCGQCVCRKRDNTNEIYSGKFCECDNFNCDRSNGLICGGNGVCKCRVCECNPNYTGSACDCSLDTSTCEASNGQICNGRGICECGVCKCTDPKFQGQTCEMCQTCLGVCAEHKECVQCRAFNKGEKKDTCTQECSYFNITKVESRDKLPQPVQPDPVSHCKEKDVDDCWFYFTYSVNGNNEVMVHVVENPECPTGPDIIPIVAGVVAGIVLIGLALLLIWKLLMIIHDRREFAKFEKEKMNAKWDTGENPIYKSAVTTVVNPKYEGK
Integrin beta-1 (Homo sapiens) + Integrin alpha-4 (Homo sapiens), sequence (P13612 whole entry, looked up): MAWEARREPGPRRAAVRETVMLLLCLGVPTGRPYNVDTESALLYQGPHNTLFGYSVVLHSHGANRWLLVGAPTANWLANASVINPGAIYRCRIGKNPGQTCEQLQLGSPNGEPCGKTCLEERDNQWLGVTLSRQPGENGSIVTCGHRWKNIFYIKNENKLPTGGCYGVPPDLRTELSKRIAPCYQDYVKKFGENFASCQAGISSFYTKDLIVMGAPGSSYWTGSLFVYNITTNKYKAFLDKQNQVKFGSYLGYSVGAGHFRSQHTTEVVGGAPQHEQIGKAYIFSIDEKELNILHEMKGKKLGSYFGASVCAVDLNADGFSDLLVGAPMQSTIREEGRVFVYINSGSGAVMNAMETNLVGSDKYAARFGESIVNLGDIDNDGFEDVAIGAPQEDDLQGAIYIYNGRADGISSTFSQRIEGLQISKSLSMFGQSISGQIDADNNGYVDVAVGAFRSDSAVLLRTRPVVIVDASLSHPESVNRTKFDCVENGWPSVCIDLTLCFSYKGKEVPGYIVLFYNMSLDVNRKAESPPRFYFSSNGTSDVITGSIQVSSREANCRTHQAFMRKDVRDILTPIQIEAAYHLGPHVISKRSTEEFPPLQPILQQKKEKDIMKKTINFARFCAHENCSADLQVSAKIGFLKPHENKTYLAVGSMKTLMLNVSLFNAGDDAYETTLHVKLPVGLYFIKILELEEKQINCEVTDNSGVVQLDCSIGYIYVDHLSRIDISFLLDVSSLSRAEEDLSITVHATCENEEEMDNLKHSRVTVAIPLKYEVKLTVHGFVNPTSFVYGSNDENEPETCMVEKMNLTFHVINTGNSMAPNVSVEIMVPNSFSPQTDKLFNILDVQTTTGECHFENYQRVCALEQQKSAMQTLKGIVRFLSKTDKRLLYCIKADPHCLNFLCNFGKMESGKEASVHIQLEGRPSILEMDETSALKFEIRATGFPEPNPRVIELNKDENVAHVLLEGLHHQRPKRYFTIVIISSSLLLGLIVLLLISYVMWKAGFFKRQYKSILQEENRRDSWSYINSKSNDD

[8] = superoxide lowering in aged yeast cells, pilot screen, validation compound set (AID 2706;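 active means superoxide response below 65% of plate, a cut near 3 SD across the whole screen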;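 further: yeast exposed to compound for one week at 30 degrees C before staining; 100% = mean of all compound wells on the same plate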); conditions: S. cerevisiae aging, superoxide DHE fluorescence; at 10 µM; stronger effect = lower value
[9] = target: Beta-adrenergic receptor kinase 1 (Homo sapiens) (UniProt P25098); experiment: GRK2 binders displacing RNA aptamer, biochemical, validation, human GRK2, bead flow cytometry (AID 488806); conditions: bead-bound GRK2, FAM-aptamer displacement, at 10 µM, stronger effect = higher value
Beta-adrenergic receptor kinase 1 (Homo sapiens), sequence (P25098 whole entry, looked up): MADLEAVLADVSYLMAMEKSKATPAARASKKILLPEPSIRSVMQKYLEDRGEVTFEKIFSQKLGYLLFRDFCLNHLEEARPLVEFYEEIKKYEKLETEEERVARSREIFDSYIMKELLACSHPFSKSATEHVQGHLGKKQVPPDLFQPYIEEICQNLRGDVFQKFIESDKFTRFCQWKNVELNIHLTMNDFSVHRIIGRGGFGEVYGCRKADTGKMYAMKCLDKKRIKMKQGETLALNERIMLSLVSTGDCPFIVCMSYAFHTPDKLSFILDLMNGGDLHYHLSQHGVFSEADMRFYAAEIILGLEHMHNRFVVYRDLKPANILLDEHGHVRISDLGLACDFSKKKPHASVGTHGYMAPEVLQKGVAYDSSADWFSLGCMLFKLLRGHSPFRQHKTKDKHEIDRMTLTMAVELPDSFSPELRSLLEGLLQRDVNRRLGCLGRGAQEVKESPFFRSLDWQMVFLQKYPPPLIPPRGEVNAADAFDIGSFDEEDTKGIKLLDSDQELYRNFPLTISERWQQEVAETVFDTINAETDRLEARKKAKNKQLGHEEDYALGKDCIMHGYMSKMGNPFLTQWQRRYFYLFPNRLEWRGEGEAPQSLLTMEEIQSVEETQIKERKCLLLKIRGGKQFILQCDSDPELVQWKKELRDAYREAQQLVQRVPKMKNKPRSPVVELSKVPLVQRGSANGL

[10] = target: Beta-2 adrenergic receptor (Homo sapiens) (UniProt P07550); experiment: beta2AR agonists driving receptor internalization, pilot screen, cell-based, FAP fluorogen, flow cytometry, validation set (AID 504459;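 active means percent response above 42, roughly 3 SD of non-fluorescent test compounds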;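 further: agonist-driven loss of surface beta2AR via internalization measured by FAP dye flow cytometry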); conditions: Am2.2-beta2AR cells, FAP surface receptor flow cytometry; at 10 µM; stronger effect = higher value
Beta-2 adrenergic receptor (Homo sapiens), sequence (P07550 whole entry, looked up): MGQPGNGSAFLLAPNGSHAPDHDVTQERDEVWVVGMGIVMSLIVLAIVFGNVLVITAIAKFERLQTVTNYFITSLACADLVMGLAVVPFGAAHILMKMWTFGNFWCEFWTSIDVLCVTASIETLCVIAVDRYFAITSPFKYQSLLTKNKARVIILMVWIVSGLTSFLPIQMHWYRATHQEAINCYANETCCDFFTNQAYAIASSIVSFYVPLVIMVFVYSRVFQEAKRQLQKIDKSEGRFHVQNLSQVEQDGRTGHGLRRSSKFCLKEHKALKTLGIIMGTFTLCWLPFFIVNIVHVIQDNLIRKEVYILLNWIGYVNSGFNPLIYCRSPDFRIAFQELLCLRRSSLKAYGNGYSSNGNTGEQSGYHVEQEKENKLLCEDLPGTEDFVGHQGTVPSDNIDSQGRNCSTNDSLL

[11] = target: AP-2 complex subunit beta (Homo sapiens) (UniProt P63010); experiment: inhibitors of arrestin peptide binding to AP2, pilot screen, biochemical, validation set, GST-AP2 beads, flow cytometry (AID 504541;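 active means inhibition above 54%, about 3 SD of non-fluorescent compounds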;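 further: AP2 carries R879A mutation and is captured from E. coli lysate; bead-bound FITC arrestin peptide fluorescence measuring arrestin peptide binding to AP2; 0% = DMSO wells and 100% = excess unlabeled arrestin peptide control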); conditions: FITC arrestin peptide, at 10 µM, stronger effect = higher value, AP2 beta2 appendage fragment, R879A mutant
AP-2 complex subunit beta (Homo sapiens), sequence (P63010 whole entry, looked up, the tested form may be a part, one chain of several): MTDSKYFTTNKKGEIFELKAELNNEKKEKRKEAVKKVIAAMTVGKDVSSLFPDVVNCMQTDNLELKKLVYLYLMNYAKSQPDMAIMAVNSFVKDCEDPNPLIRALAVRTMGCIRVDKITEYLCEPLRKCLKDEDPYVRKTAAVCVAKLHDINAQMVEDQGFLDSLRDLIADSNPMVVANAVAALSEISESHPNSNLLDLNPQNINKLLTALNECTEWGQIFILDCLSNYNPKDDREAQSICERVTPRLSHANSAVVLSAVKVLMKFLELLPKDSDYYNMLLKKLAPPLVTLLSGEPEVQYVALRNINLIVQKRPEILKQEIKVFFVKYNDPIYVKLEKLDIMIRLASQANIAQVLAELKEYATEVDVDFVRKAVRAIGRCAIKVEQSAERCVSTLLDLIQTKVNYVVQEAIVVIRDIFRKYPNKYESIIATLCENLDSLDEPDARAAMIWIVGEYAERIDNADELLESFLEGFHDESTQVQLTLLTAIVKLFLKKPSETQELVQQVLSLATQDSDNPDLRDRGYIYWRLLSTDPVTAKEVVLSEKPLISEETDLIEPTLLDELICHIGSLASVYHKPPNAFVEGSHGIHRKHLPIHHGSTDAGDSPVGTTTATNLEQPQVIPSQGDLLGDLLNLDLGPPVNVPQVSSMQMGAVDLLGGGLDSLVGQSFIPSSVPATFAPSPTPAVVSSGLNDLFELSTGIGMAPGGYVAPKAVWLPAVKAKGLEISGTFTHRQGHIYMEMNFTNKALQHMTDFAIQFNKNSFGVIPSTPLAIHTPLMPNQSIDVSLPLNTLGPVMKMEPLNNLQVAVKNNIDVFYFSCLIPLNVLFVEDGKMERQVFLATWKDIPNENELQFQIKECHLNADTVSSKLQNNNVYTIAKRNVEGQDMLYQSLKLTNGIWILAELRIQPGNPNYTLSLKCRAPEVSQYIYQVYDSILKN

[12] = yeast V-ATPase proton transport modulators, S. cerevisiae, pHLuorin, HTS validation (AID 504600; in the data active means response above about 15%;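 further: plate controls were DMSO for no effect and reference compound for full effect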); conditions: S. cerevisiae pHLuorin cytosolic pH, at 10 µM, stronger effect = higher value
[13] = tested on: anti-desmoglein-3 scFv antibody binding to human DSG3; experiment: inhibitors of anti-DSG3 scFv binding to DSG3, pilot screen, biochemical, validation compound set, bead-based, flow cytometry (AID 588368;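 active means binding below the plate cutoff, the plate median minus 3 SD, with a reading above zero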;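 further: signal is the median channel fluorescence of bead-bound GFP antibody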); conditions: Protein G beads, DSG3-Fc, scFv-GFP binding, at 10 µM, stronger effect = lower value
[14] = inhibitors of fungal efflux pumps CDR1, CDR2, MDR1, pilot screen, validation compound set, multiplex, phenotypic (AID 588506;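 active means efflux inhibition above 0.42, the validation set average plus 4 SD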;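 further: Nile Red retained in cells so higher fluorescence means more efflux inhibition; 0 = negative control wells and 1 = enniatin B 25 µM full block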); conditions: S. cerevisiae pump-expressing triplex, Nile Red efflux flow cytometry; at 10 µM; stronger effect = higher value; the pumps come from Candida albicans
[15] = target: ATP-binding cassette sub-family B member 6 (Homo sapiens) (UniProt Q9NP58); experiment: ABCB6 transporter inhibitors, pilot screen, K562-ABCB6 cells, flow cytometry, validation set (AID 588550;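 active means inhibition above the screen-wide mean plus 3 SD, about 51%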;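 further: 0% = DMSO wells and 100% = benzethonium chloride 70 µM positive control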); conditions: K562-ABCB6 porphyrin accumulation, 1 h, at 10 µM, stronger effect = higher value
ATP-binding cassette sub-family B member 6 (Homo sapiens), sequence (Q9NP58 whole entry, looked up): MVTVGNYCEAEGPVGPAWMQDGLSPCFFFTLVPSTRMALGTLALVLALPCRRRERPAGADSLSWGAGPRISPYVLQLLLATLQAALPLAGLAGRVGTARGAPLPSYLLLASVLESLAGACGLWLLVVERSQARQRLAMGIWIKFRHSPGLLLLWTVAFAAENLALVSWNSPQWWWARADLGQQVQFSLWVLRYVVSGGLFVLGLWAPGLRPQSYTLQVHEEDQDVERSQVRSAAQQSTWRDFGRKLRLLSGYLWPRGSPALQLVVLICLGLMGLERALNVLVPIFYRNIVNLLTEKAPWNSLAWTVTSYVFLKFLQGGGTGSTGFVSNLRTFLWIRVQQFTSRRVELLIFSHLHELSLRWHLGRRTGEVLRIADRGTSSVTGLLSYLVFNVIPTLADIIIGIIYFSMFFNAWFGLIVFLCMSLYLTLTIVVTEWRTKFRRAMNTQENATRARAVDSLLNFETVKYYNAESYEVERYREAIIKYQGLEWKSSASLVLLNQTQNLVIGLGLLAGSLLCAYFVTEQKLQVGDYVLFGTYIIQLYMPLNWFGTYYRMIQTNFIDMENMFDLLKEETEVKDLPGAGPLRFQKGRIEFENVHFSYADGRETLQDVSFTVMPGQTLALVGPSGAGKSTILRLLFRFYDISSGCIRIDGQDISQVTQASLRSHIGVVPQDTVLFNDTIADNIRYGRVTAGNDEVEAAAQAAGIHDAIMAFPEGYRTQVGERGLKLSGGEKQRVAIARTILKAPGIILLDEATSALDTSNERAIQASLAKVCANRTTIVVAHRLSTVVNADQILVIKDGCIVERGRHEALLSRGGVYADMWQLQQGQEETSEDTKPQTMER

[16] = promoters of myeloid differentiation in arrested cells, primary screen, cell-based, GFP/MAC1 double positive, flow cytometry, validation set (AID 588685;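 active means differentiation response of at least 50%, scaled between solvent and reference control, from cells with both markers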;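 further: compound exposure lasts four days before antibody staining and flow analysis; 0% = DMSO wells and 100% = 5 µM fulvestrant positive control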); conditions: ER-HoxA9 marrow cells, stronger effect = higher value, normalized: vehicle 0, fulvestrant 100

CC1(C)O[C@@H]2C[C@H]3[C@@H]4C[C@H](F)C5=CC(=O)CC[C@]5(C)[C@H]4[C@@H](O)C[C@]3(C)[C@]2(C(=O)CO)O1
63.8%: double positive events [6]
active: aptamer binding inhibition [9] 37%
inactive: percent of DMSO control GFP [1] 97.9% | GFP response vs DMSO [2] 95.6% | percent response of DMSO control [3] 89.3% | GFP response vs DMSO [4] 91.5% | GFP response, % of DMSO [5] 92.4% | vesicle binding response [6] 128% | inhibition [7] -2.43% | superoxide response (% of plate) [8] 88.9% | response [10] 19% | inhibition [11] -4.49% | response [12] -2% | binding (% of control) [13] 106% | efflux inhibition (fraction of control) [14] 0.25 | inhibition [15] 12% | differentiation response [16] 34.9%

CC(C)(C)C(=O)NC(=S)NNC(=O)c1ccncc1
inactive: percent of DMSO control GFP [1] 98.2% | GFP response vs DMSO [2] 104% | percent response of DMSO control [3] 101% | GFP response vs DMSO [4] 127% | GFP response, % of DMSO [5] 109% | vesicle binding response [6] 185% | inhibition [7] -7.08% | superoxide response (% of plate) [8] 88.6% | aptamer binding inhibition [9] -5% | response [10] -25% | inhibition [11] -3.36% | response [12] 2.56% | binding (% of control) [13] 105% | efflux inhibition (fraction of control) [14] -0.04 | inhibition [15] -5% | differentiation response [16] -7.94%
57.3%: double positive events [6]

C/C(=N\NC(=O)C1(C)CC1(Br)Br)c1ccc([N+](=O)[O-])cc1 (stereo not drawn)
inactive: percent of DMSO control GFP [1] 105% | GFP response vs DMSO [2] 99.3% | percent response of DMSO control [3] 105% | GFP response vs DMSO [4] 85.5% | GFP response, % of DMSO [5] 104% | vesicle binding response [6] 390% | inhibition [7] -0.45% | superoxide response (% of plate) [8] 83.6% | aptamer binding inhibition [9] 6% | response [10] -9.52% | inhibition [11] -5.83% | binding (% of control) [13] 98.5% | efflux inhibition (fraction of control) [14] -0.17 | inhibition [15] 1% | differentiation response [16] 13.9%
active: response [12] 26.1%
65.3%: double positive events [6]

CCN1CCN(C(=S)c2ccc(OC)cc2)CC1
62.5%: double positive events [6]
inactive: percent of DMSO control GFP [1] 101% | GFP response vs DMSO [2] 99.6% | percent response of DMSO control [3] 109% | GFP response vs DMSO [4] 76% | GFP response, % of DMSO [5] 92.6% | vesicle binding response [6] 183% | inhibition [7] -4.52% | superoxide response (% of plate) [8] 106% | aptamer binding inhibition [9] 2% | response [10] 11.6% | inhibition [11] -10.4% | binding (% of control) [13] 101% | efflux inhibition (fraction of control) [14] -0.21 | inhibition [15] 9% | differentiation response [16] -20%
active: response [12] 19.2%

COc1ccccc1OCC(=O)O
inactive: percent of DMSO control GFP [1] 96.3% | GFP response vs DMSO [2] 107% | percent response of DMSO control [3] 98.6% | GFP response vs DMSO [4] 122% | GFP response, % of DMSO [5] 103% | vesicle binding response [6] 167% | inhibition [7] 3.67% | superoxide response (% of plate) [8] 106% | aptamer binding inhibition [9] -3% | response [10] -4.79% | inhibition [11] -3.11% | response [12] -0.38% | binding (% of control) [13] 99.3% | efflux inhibition (fraction of control) [14] -0.06 | inhibition [15] 6% | differentiation response [16] -26.4%
61.5%: double positive events [6]

Oc1[nH]c2ccccc2c1C1=NCCCC1
63.2%: double positive events [6]
inactive: percent of DMSO control GFP [1] 102% | GFP response vs DMSO [2] 105% | percent response of DMSO control [3] 96% | GFP response vs DMSO [4] 99.4% | GFP response, % of DMSO [5] 106% | vesicle binding response [6] 161% | inhibition [7] -3.18% | superoxide response (% of plate) [8] 84.9% | aptamer binding inhibition [9] 8% | response [10] 17.8% | inhibition [11] -15.4% | response [12] 1.51% | binding (% of control) [13] 102% | efflux inhibition (fraction of control) [14] -0.12 | inhibition [15] 11% | differentiation response [16] 0%

COC(=O)c1ccccc1NC(=O)c1ccc(COc2ccc3c(c2)CCC3)cc1
active: efflux inhibition (fraction of control) [14] 0.46
inactive: percent of DMSO control GFP [1] 99.6% | GFP response vs DMSO [2] 99.3% | percent response of DMSO control [3] 90.8% | GFP response vs DMSO [4] 105% | GFP response, % of DMSO [5] 94.8% | vesicle binding response [6] 521% | inhibition [7] 7.85% | superoxide response (% of plate) [8] 82.8% | aptamer binding inhibition [9] 5% | response [10] -3.71% | inhibition [11] 0.16% | response [12] -3.9% | binding (% of control) [13] 98.9% | inhibition [15] -3% | differentiation response [16] 1.22%
64.4%: double positive events [6]

COc1ccc(CN2CCC(=O)NC2=O)cc1
active: differentiation response [16] 116%
59.9%: double positive events [6]
inactive: percent of DMSO control GFP [1] 102% | GFP response vs DMSO [2] 105% | percent response of DMSO control [3] 97.7% | GFP response vs DMSO [4] 105% | GFP response, % of DMSO [5] 96.5% | vesicle binding response [6] 170% | inhibition [7] 3.67% | superoxide response (% of plate) [8] 101% | aptamer binding inhibition [9] -2% | response [10] -1.29% | inhibition [11] 33.2% | response [12] -0.38% | binding (% of control) [13] 81.3% | efflux inhibition (fraction of control) [14] 0.08 | inhibition [15] 2%

COc1cc(C(=O)OCCn2c(=O)c3c(ncn3CCN(C)C)n(C)c2=O)cc(OC)c1OC
62.6%: double positive events [6]
inactive: percent of DMSO control GFP [1] 106% | GFP response vs DMSO [2] 103% | percent response of DMSO control [3] 101% | GFP response vs DMSO [4] 112% | GFP response, % of DMSO [5] 117% | vesicle binding response [6] 156% | inhibition [7] 4.84% | superoxide response (% of plate) [8] 115% | aptamer binding inhibition [9] 6% | response [10] -24.2% | inhibition [11] -2.34% | response [12] -26.2% | binding (% of control) [13] 112% | efflux inhibition (fraction of control) [14] -0.13 | inhibition [15] 9% | differentiation response [16] -6.96%
